Assay outcomes from PubChem.
Pf Dd2 inh = qHTS Primary assay for Inhibitors of Plasmodium falciparum Dd2 growth in vitro; P. falciparum Dd2 growth, SYBR Green, 72 h; Potency, µM (highest dose often 28.9 µM), for the others: top-dose activity, negative = inhibition, usual class: inhibitors; actives 4.3% (n = 120,000); active = well fitted inhibition curve with a large enough effect;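 also: plate controls were DMSO vehicle for no effect and reference drug for full effect; nearly all actives have a fitted effect of over 65% in size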
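Readout: SYBR Green fluorescence, 485 nm excitation, 535 nm emission, after ~16 h lysis at 37C. Before that, Dd2-infected red cells (2.5% hematocrit) grew 72 h with compound, 29 uM top final concentration.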
Numbers without * were called inactive; i = inactive; ! = a repeat was not active; [ ] = dose if it differs, or a comment. This excerpt belongs to a sample that is enriched for hits. Potency is read from the fitted curve at half-maximal effect.

SMILES	Pf Dd2 inh
COc1ccc(N2C(=O)CS(=O)(=O)C23C(=O)N(Cc2ccccc2)c2ccccc23)cc1 (centres undefined)	-23%
CCC(=O)N1CCCC(c2nc(-c3ccccc3)no2)CCNC(=O)CC1 (centres undefined)	31%
Cc1ccccc1Oc1ncccc1CNCc1cc2c(cc1Cl)OCO2	i
CCn1cc(C(=O)N2CCCCCCNC(=O)CC2)cn1	-6%
CC(=O)Nc1ccc(-c2c(-c3cccc(C)c3)nn(-c3ccc(F)cc3)c2OC(C)=O)cc1	-17%
CCc1ccccc1NC(c1nnc(-c2cccc(F)c2)o1)c1ccc(F)cc1Cl (centres undefined)	13µM*
Cc1ccc(CNC(=O)c2ccc3c(c2)N(Cc2ccccc2F)C(=O)c2ccccc2S3(=O)=O)cc1	i
CC(C)CCNC(=O)N1CCC2(CC1)C(=O)N(C)c1ccccc12	-15%
CC(C)(CC(=O)O)CC(=O)N1CCN2C(=O)c3cc(-c4ccccc4F)ccc3NC(=O)[C@@H]2C1	-8%
CC(=O)NC[C@H]1OC[C@@H](NCc2cccs2)[C@@H]1O	i
Nc1nc(C2CC(O)C2)cc(N2CCC(O)(Cn3ccnc3)CC2)n1 (centres undefined)	-18%
Cc1cccc(C)c1OCc1nc2c3c(-c4ccccc4)c(-c4ccccc4)oc3ncn2n1	23%
COc1cccc(CNC(=O)CN2C(=O)NC3(CCOCC3)C2=O)c1OC	16%
COCCOCC(=O)N1C[C@@H](Oc2ccccc2)C[C@H]1C(=O)N1CCOCC1	-3%
CCN(CCCNC(=O)c1cc2c(=O)n(C)c3ccccc3c2s1)Cc1ccccc1	5µM*
Cn1cnc(S(=O)(=O)NC2CCc3nn(CC4CC4)c(=O)n3CC2)c1 (centres undefined)	5%
Cn1nc(-c2ccccc2F)c2cc(C(=O)Nc3cc(F)ccc3F)sc21	25%
Cc1ccc(Cn2c(C3CCN(C(=O)c4cccs4)CC3)n[nH]c2=O)cc1	6%
Cc1ccc(NC(=O)Nc2nnc(N(CC(C)C)CC(C)C)s2)cc1Cl	-10%
Cc1ccccc1Cn1c(SCc2ccc(C(=O)NC(C)c3ccccc3)cc2)nc2ccncc21 (centres undefined)	6.3µM*
COc1ccc(C2(C(=O)N3CCC4(CC3)N(C)C(=O)CS4(=O)=O)CC2)cc1	-10%
COc1ccccc1CN1Cc2[nH]cnc2C[C@H]1c1nc(-c2cccc(C)c2)no1	13µM*
COc1ccc(NC(=O)c2c(C)oc3ccn(Cc4cccc(F)c4)c(=O)c23)cc1F	-17%
Cc1ccc(N2C(=O)[C@@H]3C[C@@H](NC(=O)c4cccn4C)CCN3C2=O)cc1	i
CCCNS(=O)(=O)c1ccc(NC(=O)NCCc2nccs2)cc1	-17%
SMILES	Pf Dd2 inh
CC(Oc1ccccc1)C(=O)N1CCOCCNC(=O)CC1 (centres undefined)	10%
CCc1ccc2nc(N(Cc3cccnc3)C(=O)c3cccs3)sc2c1	3.2µM*
CCOC(=O)CNC(c1ccccc1)c1cc(Br)ccc1NC(=O)c1ccc(Cl)cc1 (centres undefined)	4µM*
Cc1ccc(NC(=O)c2nc(S(C)(=O)=O)ncc2N(Cc2ccc(C(C)(C)C)cc2)Cc2ccco2)cc1C	7.1µM*
CCCCN1C(=O)c2[nH]nc(-c3ccccc3O)c2C1c1ccc(C(C)(C)C)cc1 (centres undefined)	2.8µM*
CCS(=O)(=O)c1ncc(N(Cc2ccccc2)Cc2ccco2)c(C(=O)Nc2ccccc2C)n1	-16%
CCCCOc1ccc(C(=O)N2CCC[C@H]2c2nc(-c3ccc(OC)cc3)no2)cc1	11µM*
O=C(N[C@@H]1C[C@H](Cn2cc(C3CC3)nn2)[C@@H](O)[C@H]1O)c1ccccc1	-1%[44.1 µM]
COc1cccc(CC2(CO)CCCNC2)c1 (centres undefined)	-26%
CC(C)c1noc(CC2CCN(C(=O)c3ccc(N(C)C)cc3)CC2)n1	0%
CC(C)(Oc1nn(CCN2CCOCC2)c2ccccc12)C(=O)NCc1ccccc1	11µM*
Cc1cnc(C2CC2)n1C1CCCN(C(=O)CC(C)C)C1 (centres undefined)	-7%
Cn1cc(C(=O)N2CC(Oc3ccc(-c4nc(-c5ccccc5)no4)cc3)C2)cn1	25%[5.79 µM]
CCc1ccc(CN(Cc2ccco2)c2cnc(S(C)(=O)=O)nc2C(=O)Nc2cccc(C)c2)cc1	11µM*
C[S+](=O)([O-])c1ccc(-c2cc(C(=O)N3CCN(c4ncccn4)CC3)nn3cccc23)cc1	-24%
O=C(Nc1cc(F)c(F)c(F)c1)N1CC2CC(C1)[C@H]1CCCC(=O)N1C2 (some centres undefined)	8%
O=C(NC1CC1)C1(c2ccc(Cl)cc2)CCOCC1	9%[44.1 µM]
Cc1ccc(OC2(C(=O)NC(C)c3cn4ncsc4n3)CCNCC2)cc1 (centres undefined)	-14%
O=C(NCCc1ccc(Cl)cc1)c1nc(-c2ccc(F)cc2)c2ccccn12	11%
CC(=O)N1CCCN(c2ncnc3c2CN(c2ccc([N+](=O)[O-])cc2)C(=O)N(C)C3)CC1	-14%
CCCc1noc(-c2cccn3c(CNC(=O)Cc4ccccc4Cl)nnc23)n1	i
Cc1ccc(-c2nccn3cc(C(=O)N4CCN(C5CCN(C)CC5)CC4)nc23)cc1	6%
O=C(NC(=O)c1ccccc1)Nc1ccc(-c2cc(C(F)(F)F)nn2-c2ccccc2)cc1	i
CN(C)c1cc(N2CCCC(NC(=O)c3ccnn3C)C2)ncn1 (centres undefined)	22%[5.79 µM]
COc1ccc(C(=O)N2CCCn3nc(C)c(-c4ccccc4-c4ccccc4)c32)cc1	10µM*
SMILES	Pf Dd2 inh
O=C(O)CCn1ncc2cc(OCc3ccc(-c4cccc(CO)c4)cc3)ccc21	i
COC(=O)c1ccc(-c2nc(-c3ccc(OC)c(OC)c3)no2)cc1	59%
Cn1ncc(CN2CC[C@@H](c3ccc4c(c3)OCO4)[C@H](O)C2)c1C1CC1	-23%
COCCNC(=O)c1ccc(-c2ncc3cnc(-c4cccc(F)c4)cn23)cc1	i
CNc1cc(C)nc(N2C[C@H]3CN(C(=O)N(C)C)C[C@@]3(C(=O)O)C2)n1	-3%
COc1cccc(Cn2cc(C(=O)c3ccc(Cl)cc3)c(=O)c3ccccc32)c1	14µM*
O=C(c1cnccn1)N1CCC(N2C(=O)C(O)C23CCCCC3)CC1 (centres undefined)	1%
O=C(c1cccc(N2CCCC2=O)c1)N1CCCC(O)(CN2CCCC2)C1 (centres undefined)	-4%
Cc1ccc(NC(=O)C2CCC(CNS(=O)(=O)c3cccc4nsnc34)CC2)c(Cl)c1 (centres undefined)	i
Fc1ccccc1-c1nnc([C@H]2CCN(Cc3ccccc3)C2)o1	i
COCCCNC(=O)c1[nH]c2cc(OC)ccc2c1Sc1ccc(C)cc1	25%
Cc1cc(C)n(CCCN(C)C(=O)C2CC3(CCNCC3)CN2)n1 (centres undefined)	1%
O=S(=O)(c1ccc2c(c1)CCCC2)N1CCCC(Cn2cnc3cccnc32)C1 (centres undefined)	-7%
